# HT1080 IDH1KD tx = toxicity to HT-1080 IDH1 knockdown cells (counter line); HT-1080 IDH1 knockdown viability, ATP luminescence, 48 h; Potency, µM (series often up to 46.1 µM), for the others: at the top dose activity, negative = toxicity, most hits filed as cytotoxic; hit rate 2% among 360,000; AID 686971;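 further: potency means the concentration at half of the fitted maximal effect; 0% = DMSO wells and -100% = cell-free medium wells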
#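 After a 2 h attachment period, IDH1KD HT-1080 cells took pin-transferred compound for 48 h at 37 °C; ATP-based luminescence after 10 min room-temperature reagent incubation reported viability.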
# DT40 TDP1 no CPT = qHTS for Inhibitors of human tyrosyl-DNA phosphodiesterase 1 (TDP1): qHTS in cells in absence of CPT; AID 686978, 2013; Potency, µM (highest dose often 46.2 µM), without a hit: top-dose activity change, negative = growth inhibition, actives largely listed as inhibitors; hit rate 15% among 420,000; DT40 Tdp1-/- hTDP1 cells, no CPT, ATP luminescence, 48 h; further: potency means the concentration at half of the fitted maximal effect; nearly all actives have a fitted effect of over 55% in size
#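 Chicken DT40 Tdp1-/- cells stably complemented with human TDP1 were seeded at 400 cells/well with DMSO in place of 20 nM camptothecin. After compound pinning, cells grew at least 48 hr at 37 °C; viability read by CellTiter-Glo luminescence.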
# IL-1B inflam inh = inflammasome signaling inhibition, IL-1 beta readout; THP-1 LPS/ATP IL-1B secretion, AlphaLISA, 16 h; hits give low values; activity change, % at 57.5 µM; hit rate 4.7% among 360,000; AID 743279; in the data active means activity change below about -50%; inconclusive means mostly about -30% to -49%
#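 Secreted IL-1B measured by AlphaLISA bead assay after 16 h compound exposure of THP-1 cells; compounds (final up to 57.5 uM) added 1 h before LPS (250 ng/mL) and ATP (1.25 mM) stimulation; lower signal means less secretion.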
# DT40 TDP1 CPT = DT40-hTDP1 cell growth loss with CPT. chicken DT40 Tdp1-/-;hTDP1 cells + 20 nM CPT, ATP luminescence, 48 h. Potency, µM (series often up to 46.2 µM), for the others: top-dose activity change, negative = growth inhibition, usual class: inhibitors. hit rate 12% among 420,000. AID 686979; further: potency means the concentration at half of the fitted maximal effect; nearly all actives have a fitted effect of over 55% in size
#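 Chicken DT40 Tdp1-/- cells stably complemented with human TDP1 were seeded at 400 cells/well in medium containing 20 nM camptothecin, exposed to pin-transferred compounds, and grown at 37 °C for at least 48 hr. Viability was read as ATP luminescence.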
# HT1080-NT tox = kills 2HG-producing HT-1080-NT fibrosarcoma cells. Potency, µM (titrated, usually from 46.1 µM), without a hit: at the highest dose activity, negative = less viability, most hits filed as cytotoxic. AID 686970. hit rate 1.6% among 360,000. HT-1080-NT fibrosarcoma viability, CellTiter-Glo ATP luminescence, 48 h;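 further: NT is the 2HG producing partner of a matched IDH1 knockdown line; potency means the concentration at half of the fitted maximal effect; 0% = DMSO-treated cells and -100% = media-only wells without cells; nearly all actives have a fitted effect of over 55% in size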
#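 HT-1080-NT; 750 cells/well; 5% FBS RPMI; 48 h compound, 37 degrees C; CellTiter-Glo luminescence; curve fitting and curve-class assignment.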
# ELG1 DNA repair = blocks ELG1-dependent DNA repair in HEK293T cells | AID 504467 | hit rate 2.3% among 330,000 | Potency, µM (top dose mostly 46.1 µM), for the others: at the highest dose activity change, negative = inhibition, most hits filed as inhibitors | HEK293T ELG1-luciferase reporter, luminescence, 16 h; DNA damage induced by 5-fluorouridine; further: potency means the concentration at half of the fitted maximal effect; nearly all actives have a fitted effect of over 55% in size
#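 DMSO vehicle served as the neutral condition. Each well held 2,000 cells given 5-fluorouridine plus compound; after 16 hr at 37 °C/5% CO2, ONE-Glo was added and luciferase measured 30 min later.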
# * = called active by the depositor; ? = inconclusive; . = no result shown. Compounds with a hit are over-represented: about 19% of the library has one in this group of screens. Unless noted, the call rests on the fitted dose curve; in most records, active means well fitted curve in the direction sought with a large enough effect; inconclusive means small, poorly fitted or top-dose-only effect, or another doubt; inactive means no such curve, though single readings can be large; an effect the other way counts as inactive or inconclusive. Unless noted, on the % scale 0 is the no-effect control and ±100 the full control effect.
SMILES,HT1080 IDH1KD tx,DT40 TDP1 no CPT,IL-1B inflam inh,DT40 TDP1 CPT,HT1080-NT tox,ELG1 DNA repair
Cc1ccc(NC(=O)Cn2c(=O)oc3cc(S(=O)(=O)N4CCCCC4)ccc32)c(Cl)c1,.,11.6µM*,.,?,.,.
CC(=O)N1c2ccc(S(=O)(=O)N3CCC(C(=O)Nc4cccc(F)c4)CC3)cc2CC1C (stereo unspecified),-12.6%,?,-0.6,16.4µM*,-26.7%,?
C/C(Cn1cnc([N+](=O)[O-])n1)=N\NC(=O)c1ccc(O)cc1O,1.1%,7.6%,-2.9,1.3%,-17.0%,13.6%
C/C=C(/C)C(=O)Nc1cccc(C2=NOC3(C2)C[C@H](C(N)=O)N(C(=O)COc2ccc(Cl)cc2)C3)c1 (stereo partly specified),15.7%,?,-19.4,?,5.7%,?
O=C(O)CN(CC(=O)O)CC1=CC2C(=CC1=O)Oc1cc(O)c(CN(CC(=O)O)CC(=O)O)cc1C21OC(=O)c2ccccc21 (stereo unspecified),.,?,.,-20.5%,.,.
Cc1ccc(/C=C2\CCC3=C2OC(N)=C(C#N)C3c2ccc(C)cc2)cc1 (stereo unspecified),13.3%,6.51µM*,-69.9*,4.61µM*,-5.1%,?
COc1ccc2c(c1)CCc1c(C(=O)Nc3c(C)nn(Cc4ccc(Cl)c(Cl)c4)c3C)noc1-2,.,13µM*,.,11.6µM*,.,.
COc1c(C)cccc1C(=O)Nc1ccc(-c2nc3ccccc3s2)c(Cl)c1,.,11.6µM*,.,?,.,.
CNc1ccc(Br)cc1C(O)c1ccccc1 (stereo unspecified),-18.7%,1.1%,3.9,0.6%,-18.8%,?
Cc1ccc(F)cc1C(=O)N1CCCC(c2cc(C(=O)Nc3ccccc3Cl)no2)C1 (stereo unspecified),-69.7%,20.6µM*,23.1,?,?,.
CCC(CC)C(=O)Nc1cccc(-c2nc3ccccc3s2)c1,.,?,.,20.6µM*,.,.
CSc1nc2sc3c(c2c(=O)n1-c1ccccc1)CCC(C(C)(C)C)C3 (stereo unspecified),.,0.92µM*,.,?,.,.
O=c1cc(CN2CCN(Cc3ccccc3)CC2)c2cc(Cl)ccc2o1,3.0%,-19.2%,19.6,-11.7%,-0.8%,0.3%
O=[N+]([O-])c1ccc(S(=O)(=O)Nc2nc3ccccc3nc2Nc2ccccc2)cc1,0.0%,2.91µM*,-73.0*,3.26µM*,5.9%,?
Cc1ccnc(Nc2nc(-c3ccc(O)c(O)c3)cs2)c1,?,3.26µM*,-59.5*,2.06µM*,-25.1%,?
CC(C)C[C@H](NC(=O)OC(C)(C)C)C(=O)N1CCC(C(=O)N[C@@H](Cc2c[nH]c3ccccc23)C(=O)O)CC1,1.6%,11.1%,35.0,-3.9%,9.6%,-0.3%
N#C/C(=C\c1ccc(-c2ccc(C(=O)O)cc2)o1)C(=O)NCC1CCCO1 (stereo unspecified),14.7%,-26.8%,-11.0,-0.5%,-0.2%,?
CC1(C(=O)NCc2ccccc2Br)CCN1Cc1c(F)cccc1F (stereo unspecified),-17.5%,?,-21.0,?,-12.6%,.
CC#CC#Cc1cccc(=O)o1,20.6µM*,?,-74.9*,?,?,?
COc1ccc(CCNc2nc(SCc3cccc(Cl)c3)nc3ccccc23)cc1OC,.,8.2µM*,.,?,.,.
O=C(NN=C1CCCCCC1)c1ccc(Cl)s1,5.8%,3.4%,15.4,-5.0%,5.6%,17.6%
Nc1ccc(C(=O)O)cc1,-2.9%,?,33.3,-0.1%,15.3%,10.1%
COc1cccc(CNC(=O)c2cc(=O)[nH]c3ccc(S(=O)(=O)N4CCOCC4)cc23)c1,10.0%,-3.9%,16.5,-1.4%,-2.7%,?
CC(Cc1cccnc1)NC(=O)c1cc(COc2c(F)cccc2F)on1 (stereo unspecified),0.7%,?,-1.7,?,0.6%,13.5%
O=C(Nc1ccc(Cl)c(C(F)(F)F)c1)C1Cc2c(-c3ccc4c(c3)OCO4)ccnc2O1 (stereo unspecified),20.6µM*,?,-2.6,23.1µM*,?,.
SMILES,HT1080 IDH1KD tx,DT40 TDP1 no CPT,IL-1B inflam inh,DT40 TDP1 CPT,HT1080-NT tox,ELG1 DNA repair
CC(c1ccccc1F)n1cc(C(=O)NCCc2ccco2)nn1 (stereo unspecified),-9.2%,18.4µM*,?,?,-22.3%,-2.1%
COC(=O)C1=C(C(=O)OC)[C@]2([C@@H]3C/C=C\CN[C@@H](Cc4ccccc4)C(=O)N3Cc3ccccc3)C=C[C@H]1O2,.,?,.,25.1µM*,.,.
Cc1c2cnccc2c(C)c2c1c1ccccc1n2CCOC(=O)c1ccccc1,.,11.2µM*,.,?,.,.
COc1ccc(C)cc1NC(=O)COC(=O)c1c(-c2ccccc2)noc1C,-8.3%,23.1µM*,?,23.1µM*,-3.3%,.
C[C@]12CCC(=O)C=C1CC[C@@H]1[C@@H]2[C@@H](O)C[C@@]2(C)[C@H]1CC[C@]2(O)C(=O)COP(=O)(O)O,.,?,.,-23.0%,.,.
CCN(CC)c1nn2c(=O)c(C(=O)NCc3ccc(N(C)C)cc3)cnc2s1,.,-22.2%,.,-13.5%,.,.
O=C(NCCc1ccccc1)c1ccc2nc(-c3ccco3)c(-c3ccco3)nc2c1,-0.6%,18.4µM*,?,20.6µM*,3.9%,?
COc1ccccc1CNC(=O)CCc1nc2ccccc2c(=O)[nH]1,8.7%,-26.4%,12.1,-14.3%,-0.8%,-8.6%
NC(=O)[C@@H]1CC2(CC(c3cccc(NC(=O)COc4ccc(Cl)cc4)c3)=NO2)CN1C(=O)COc1ccc(Cl)cc1 (stereo partly specified),?,11.6µM*,-54.8*,?,?,?
COc1ccc(-c2coc(CCC(=O)N3CCN(c4cc(C)ccc4C)CC3)n2)cc1,6.6%,?,40.3,?,5.0%,-6.4%
O=C(O)c1cccc(Nc2nc3ccccc3nc2NS(=O)(=O)c2ccccc2)c1,-0.7%,-1.4%,20.4,-19.7%,1.0%,7.1%
C=CCn1c(=O)/c(=C/c2ccc(F)cc2)s/c1=C(\C#N)c1nnc2n1CCCCC2,-0.4%,16.4µM*,-67.1*,23.1µM*,-16.2%,?

# Screening results from PubChem.
